Screening data (PubChem)
Rows were chosen to be rich in hits. Some 19% of all compounds tested hit in one or more screens of this group.
KB-3-1 tox = qHTS assay for MDR1-selective chemotherapeutics: Primary screen using the parental adenocarcinoma cell KB-3-1; KB-3-1 viability, CellTiter-Glo ATP luminescence, 72 h; Potency, µM (titrated, usually from 46.1 µM), most hits filed as cytotoxic; actives 1.4% (n = 400,000); AID 1347075, 2019; also: nearly all actives have a fitted effect of over 60% in size
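Luminescent ATP read-out (CellTiter-Glo) measures survival of drug-naive KB-3-1 cells after 72 h compound exposure at 37 °C. Titration series was screened from lowest to highest concentration, with DMSO vehicle plates as background controls.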
HT1080-NT tox = qHTS for induction of synthetic lethality in tumor cells producing 2HG: qHTS for the HT-1080-NT fibrosarcoma cell line. HT-1080-NT fibrosarcoma viability, CellTiter-Glo ATP luminescence, 48 h. Potency, µM (doses to about 46.1 µM), actives largely listed as cytotoxic. actives 1.6% (n = 360,000). AID 686970, 2013;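 also: NT is the 2HG producing partner of a matched IDH1 knockdown line; nearly all actives have a fitted effect of over 55% in size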
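750 cells/well, RPMI + 5% FBS; 2 h settle, compound pin-transfer, 48 h at 37 degrees C. CellTiter-Glo 10 min RT, luminescence. Normalized to DMSO and media-only wells.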
TDP1 cell noCPT = qHTS for Inhibitors of human tyrosyl-DNA phosphodiesterase 1 (TDP1): qHTS in cells in absence of CPT | DT40 Tdp1-/- hTDP1 cells, no CPT, ATP luminescence, 48 h | Potency, µM (top dose mostly 46.2 µM), actives largely listed as inhibitors | actives 15% (n = 420,000) | AID 686978, 2013; also: nearly all actives have a fitted effect of over 55% in size
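No-CPT arm: Tdp1-/-;hTDP1 DT40 cells (400/well) plus compounds, incubated ≥48 hr at 37 °C. Readout CellTiter-Glo luminescence.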
HT1080 IDH1KD tx = qHTS for induction of synthetic lethality in tumor cells producing 2HG: qHTS for the HT-1080-IDH1KD cell line; actives 2% (n = 360,000); Potency, µM (doses to about 46.1 µM), actives largely listed as cytotoxic; HT-1080 IDH1 knockdown viability, ATP luminescence, 48 h
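Viability of IDH1-knockdown HT-1080 fibrosarcoma cells was assessed by CellTiter-Glo after 48 h at 37 °C with titrated compound; concentration-effect curves were classified by fit quality and response size.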
KB-V1 MDR tox = qHTS assay for MDR1-selective chemotherapeutics: Primary screen using the drug-selected MDR subline cells KB-V1. AID 1347076, 2019. KB-V1 MDR cells viability, CellTiter-Glo, 72 h. actives 3.4% (n = 400,000). Potency, µM (titrated, usually from 46.1 µM), hits mostly cytotoxic; also: nearly all actives have a fitted effect of over 60% in size
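KB-V1 cells (P-gp-expressing MDR subline of KB-3-1) in phenol-red-free DMEM with 10% FBS were exposed to library compounds over a concentration series for 72 h at 37 degrees C. Viability read by CellTiter-Glo luminescence; concentration-effect curves fitted after normalization.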
TDP1 cell CPT = qHTS for Inhibitors of human tyrosyl-DNA phosphodiesterase 1 (TDP1): qHTS in cells in presence of CPT; chicken DT40 Tdp1-/-;hTDP1 cells + 20 nM CPT, ATP luminescence, 48 h; Potency, µM (titrated, usually from 46.2 µM), usual class: inhibitors; actives 12% (n = 420,000); also: nearly all actives have a fitted effect of over 55% in size
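Chicken DT40 Tdp1-/- cells stably complemented with human TDP1 were seeded at 400 cells/well in medium containing 20 nM camptothecin, exposed to pin-transferred compounds, and grown at 37 °C for at least 48 hr. Viability was read as ATP luminescence.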
Each line names hits and unclear results; the compound was inactive in the other large screens. Calls follow the shape of the dose curve; as a rule, active = well fitted curve in the direction sought with a large enough effect; inconclusive = small, poorly fitted or top-dose-only effect, or another doubt; inactive = no such curve, though single readings can be large; an effect the other way counts as inactive or inconclusive.

COc1ccc(C(=O)NCCNc2nc3cc(C)cc(C)c3cc2C#N)c(OC)c1	TDP1 cell noCPT inconclusive, TDP1 cell CPT inconclusive
CCCCc1nn2c(=O)cc(COC(=O)c3ccc4c(c3)OCO4)nc2s1	none (no result: HT1080-NT tox, HT1080 IDH1KD tx)
CCOc1ccccc1N1CCN(C(=O)c2cc(-c3cc(OC)ccc3OC)nc3ccccc23)CC1	KB-3-1 tox inconclusive, TDP1 cell noCPT 13µM, HT1080 IDH1KD tx inconclusive, KB-V1 MDR tox inconclusive, TDP1 cell CPT 23µM
COc1cc(OC)c(OC)cc1/C=C1\CC(C)C/C(=C\c2cc(OC)c(OC)cc2OC)C1=O (configuration not stated)	KB-3-1 tox inconclusive, HT1080-NT tox inconclusive, TDP1 cell noCPT 18µM, HT1080 IDH1KD tx inconclusive, TDP1 cell CPT 18µM
Cn1c(C(=O)NCc2ccc(F)cc2)cc2cc(S(=O)(=O)N3CCCCC3)ccc21	TDP1 cell noCPT 12µM, TDP1 cell CPT 23µM (no result: KB-3-1 tox, HT1080-NT tox, HT1080 IDH1KD tx, KB-V1 MDR tox)
O=C(NNc1ccc([N+](=O)[O-])cc1[N+](=O)[O-])c1ccco1	KB-3-1 tox inconclusive, HT1080-NT tox 18µM, TDP1 cell noCPT 21µM, HT1080 IDH1KD tx inconclusive, TDP1 cell CPT 15µM
COc1cc(CNC2CCCc3ccccc32)cc(OC)c1OC (configuration not stated)	TDP1 cell noCPT 20.6µM, TDP1 cell CPT inconclusive
Cc1cccc([C@@H]2[C@@H]3C(=O)N(Cc4ccccc4)C(=O)[C@@H]3[C@]3(Cc4ccc(Cl)cc4)C(=O)N(c4cccc(Br)c4)C(=O)N23)c1	TDP1 cell CPT inconclusive
CCN(C(=O)CSc1ncc(S(=O)(=O)c2ccc(C)c(Cl)c2)c(=O)[nH]1)c1cccc(C)c1	none (no result: HT1080-NT tox, TDP1 cell noCPT, HT1080 IDH1KD tx, TDP1 cell CPT)
CCS(=O)(=O)Nc1cc(C(=O)N2CCC[C@H]2CO)c2c(c1)nc(-c1ccccc1)n2C	none (no result: KB-3-1 tox, HT1080-NT tox, HT1080 IDH1KD tx, KB-V1 MDR tox)
CCc1ccc(NC(=O)c2cnn(-c3c(C)cccc3C)c2C2CCNCC2)cc1	TDP1 cell noCPT 23µM, TDP1 cell CPT inconclusive (no result: HT1080-NT tox, HT1080 IDH1KD tx)
CCCCN(CC)CCNC(=O)Cn1cnc2sc(C)c(S(=O)(=O)N3CCN(c4ccccc4OC)CC3)c2c1=O	TDP1 cell noCPT inconclusive, KB-V1 MDR tox inconclusive, TDP1 cell CPT inconclusive (no result: HT1080-NT tox, HT1080 IDH1KD tx)
COc1ccccc1-c1ccc2c(c1)C(C)(Cc1cccc(F)c1)C(=O)N2 (configuration not stated)	KB-3-1 tox inconclusive, HT1080-NT tox inconclusive, TDP1 cell noCPT inconclusive, HT1080 IDH1KD tx inconclusive, KB-V1 MDR tox 21µM, TDP1 cell CPT inconclusive
COCCCNC(=O)c1cn(C)c(=O)c2c1c1ccccc1n2C	none
COc1ccc(CN2CC(=O)N3[C@H]4c5ccccc5OC[C@@H]4[C@H](c4ccccc4)[C@]3(C)C2=O)cc1	KB-3-1 tox inconclusive, TDP1 cell noCPT 16µM, TDP1 cell CPT inconclusive
Cc1cc(Cl)ccc1Nc1ncnc2onc(C)c12	TDP1 cell noCPT inconclusive, KB-V1 MDR tox inconclusive, TDP1 cell CPT inconclusive (no result: HT1080-NT tox, HT1080 IDH1KD tx)
CC(C)C[C@H](NC(=O)[C@@H](O)[C@H](N)Cc1ccccc1)C(=O)O	TDP1 cell noCPT 22µM (no result: KB-3-1 tox, HT1080-NT tox, HT1080 IDH1KD tx, KB-V1 MDR tox)
CCOC(=O)CSc1nc2ccc(N3CCOCC3)cc2c(=O)n1Cc1ccccc1	KB-V1 MDR tox inconclusive, TDP1 cell CPT inconclusive
C[C@@H]1Cn2cnc(C(=O)N[C@@H](Cc3c[nH]c4ccccc34)C(=O)OC(C)(C)C)c2C(=O)N1	TDP1 cell noCPT inconclusive
CCN1CCN(CCCNC(=O)C2CCN(c3nnc(-n4cccc4)s3)CC2)CC1	none
Cc1noc2ncnc(N3CCCC(C(=O)NC(C)C)C3)c12 (configuration not stated)	TDP1 cell noCPT inconclusive (no result: HT1080-NT tox, HT1080 IDH1KD tx)
O=C(/C=C\c1ccco1)Nc1ccc(N2CCN(C(=O)c3ccccc3)CC2)cc1	TDP1 cell noCPT inconclusive, KB-V1 MDR tox 23µM, TDP1 cell CPT inconclusive
Cc1nn(Cc2c(F)c(F)c(F)c(F)c2F)c(C)c1NC(=O)c1ccc(COc2ccc(F)cc2)o1	TDP1 cell noCPT 21µM, HT1080 IDH1KD tx inconclusive, TDP1 cell CPT 16µM
CCN(C(=O)c1cc2c(=O)oc3ccc(C)cc3c2s1)c1cc(OC)ccc1OC	TDP1 cell noCPT inconclusive, TDP1 cell CPT inconclusive (no result: HT1080-NT tox, HT1080 IDH1KD tx)
COc1ccc(CNS(=O)(=O)c2ccc3c(c2)C(C)(C)C(=O)N3C)cc1OC	none (no result: HT1080-NT tox, HT1080 IDH1KD tx)
Cc1cccc(N2CCn3c2nc2c3c(=O)n(C/C=C/c3ccccc3)c(=O)n2C)c1	none (no result: KB-3-1 tox, HT1080-NT tox, HT1080 IDH1KD tx, KB-V1 MDR tox)
